Common to all, as to experiment: PBM; 200 nM protein, PBS
What all share (details): dsDNA, one strand shown

Assay [1] concerns the target T1, PAX4 (Homo sapiens, UniProt O43316 9-242, R200K).
T1 sequence: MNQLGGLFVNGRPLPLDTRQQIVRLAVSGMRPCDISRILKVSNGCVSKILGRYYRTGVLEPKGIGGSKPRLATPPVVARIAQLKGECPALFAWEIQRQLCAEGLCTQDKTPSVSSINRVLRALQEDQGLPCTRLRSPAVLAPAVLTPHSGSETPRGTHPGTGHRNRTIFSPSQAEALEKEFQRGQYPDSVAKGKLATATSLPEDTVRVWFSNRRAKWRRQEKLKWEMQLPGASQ

For assay [2], the target named is T2, PAX4 (Homo sapiens, UniProt O43316 9-242).
T2 sequence: T1 sequence with K192R

For assay [3], the target named is HOXB6 (Homo sapiens, UniProt P17509 132-218, K202E).
For assay [4], the target named is MSX2 (Homo sapiens, UniProt P35548 130-214, R199I).
Assay [5] concerns the target T3, PAX4 (Homo sapiens, UniProt O43316 9-242, R200Q).
T3 sequence: T1 sequence with K192Q

The target in assay [6] is T4, PAX4 (Homo sapiens, UniProt O43316 9-242, F177V).
T4 sequence: T1 sequence with F169V, K192R

The target in assay [7] is MSX2 (Homo sapiens, UniProt P35548 130-214).
The target in assay [8] is T5, PAX4 (Homo sapiens, UniProt O43316 9-242, F177Y).
T5 sequence: T1 sequence with F169Y, K192R

The target in assay [9] is MSX2 (Homo sapiens, UniProt P35548 130-214, F161Y).
Assay [10] addresses T6, PAX4 (Homo sapiens, UniProt O43316 9-242, R227W).
T6 sequence: T1 sequence with K192R, R219W

For assay [11], the target named is HOXB6 (Homo sapiens, UniProt P17509 132-218).
Assay [12] addresses ALX3 (Homo sapiens, UniProt O95076 139-225, N203Q).
Assay [13] has as its target ALX3 (Homo sapiens, UniProt O95076 139-225, N203S).
Assay [14] deals with ALX4 (Homo sapiens, UniProt Q9H161 200-286).
The target in assay [15] is ALX4 (Homo sapiens, UniProt Q9H161 200-286, Q225E).
The target in assay [16] is ALX1 (Homo sapiens, UniProt Q15699 118-204, L144V).
The target in assay [17] is ALX1 (Homo sapiens, UniProt Q15699 118-204, L144R).
Assay [18] addresses ALX1 (Homo sapiens, UniProt Q15699 118-204).
In assay [19] the target is PRRX1 (Homo sapiens, UniProt P54821 80-166, F113S).
Assay [20] addresses PROP1 (Homo sapiens, UniProt O75360 56-141).
In assay [21] the target is PROP1 (Homo sapiens, UniProt O75360 56-141, R99H).
For assay [22], the target named is PROP1 (Homo sapiens, UniProt O75360 56-141, F88S).
The target in assay [23] is HESX1 (Homo sapiens, UniProt Q9UBX0 95-180, F115L).
The target in assay [24] is PRRX1 (Homo sapiens, UniProt P54821 80-166).
For assay [25], the target named is PITX2 (Homo sapiens, UniProt Q99697 72-157).
For assay [26], the target named is SHOX (Homo sapiens, UniProt O15266 103-189, R173C).
Assay [27] concerns the target HESX1 (Homo sapiens, UniProt Q9UBX0 95-180, R109Q).
Assay [28] has as its target ALX3 (Homo sapiens, UniProt O95076 139-225, L168V).

Numbering of substitutions follows the chain as printed.

Sequence of ALX1 (Homo sapiens, UniProt Q15699 118-204, L144R) (Q15699 118-204 L144R): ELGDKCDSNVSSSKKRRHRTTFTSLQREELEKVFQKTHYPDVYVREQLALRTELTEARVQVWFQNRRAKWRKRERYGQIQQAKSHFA
Sequence of ALX1 (Homo sapiens, UniProt Q15699 118-204, L144V) (Q15699 118-204 L144V): as the sequence (Q15699 118-204 L144R) above, with R27V counted along it
Sequence of HOXB6 (Homo sapiens, UniProt P17509 132-218, K202E) (P17509 132-218 K202E): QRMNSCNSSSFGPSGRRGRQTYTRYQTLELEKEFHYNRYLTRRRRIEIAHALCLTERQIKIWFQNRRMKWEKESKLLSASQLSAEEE
Sequence of ALX4 (Homo sapiens, UniProt Q9H161 200-286, Q225E) (Q9H161 200-286 Q225E): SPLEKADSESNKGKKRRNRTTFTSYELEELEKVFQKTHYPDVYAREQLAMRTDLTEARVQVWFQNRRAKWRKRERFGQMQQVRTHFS
Sequence of ALX1 (Homo sapiens, UniProt Q15699 118-204) (Q15699 118-204): as the sequence (Q15699 118-204 L144R) above, with R27L counted along it
Sequence of HESX1 (Homo sapiens, UniProt Q9UBX0 95-180, F115L) (Q9UBX0 95-180 F115L): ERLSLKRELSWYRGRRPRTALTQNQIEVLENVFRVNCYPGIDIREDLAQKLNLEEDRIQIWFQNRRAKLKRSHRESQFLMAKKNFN
Sequence of PRRX1 (Homo sapiens, UniProt P54821 80-166, F113S) (P54821 80-166 F113S): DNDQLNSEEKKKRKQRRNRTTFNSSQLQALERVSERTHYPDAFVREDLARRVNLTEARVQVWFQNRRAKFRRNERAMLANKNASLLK
Sequence of ALX4 (Homo sapiens, UniProt Q9H161 200-286) (Q9H161 200-286): as the sequence (Q9H161 200-286 Q225E) above, with E26Q counted along it
Sequence of PRRX1 (Homo sapiens, UniProt P54821 80-166) (P54821 80-166): as the sequence (P54821 80-166 F113S) above, with S34F counted along it
Sequence of PROP1 (Homo sapiens, UniProt O75360 56-141, R99H) (O75360 56-141 R99H): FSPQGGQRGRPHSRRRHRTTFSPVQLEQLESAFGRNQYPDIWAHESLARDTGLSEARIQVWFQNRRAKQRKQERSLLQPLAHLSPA
Sequence of PROP1 (Homo sapiens, UniProt O75360 56-141, F88S) (O75360 56-141 F88S): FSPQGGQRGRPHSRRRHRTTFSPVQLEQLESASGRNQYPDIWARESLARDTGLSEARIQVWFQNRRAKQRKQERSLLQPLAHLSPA
Sequence of HESX1 (Homo sapiens, UniProt Q9UBX0 95-180, R109Q) (Q9UBX0 95-180 R109Q): as the sequence (Q9UBX0 95-180 F115L) above, with R15Q, L21F counted along it
Sequence of PROP1 (Homo sapiens, UniProt O75360 56-141) (O75360 56-141): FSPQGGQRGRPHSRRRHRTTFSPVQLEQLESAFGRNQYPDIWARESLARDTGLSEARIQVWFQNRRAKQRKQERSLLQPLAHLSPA
Sequence of HOXB6 (Homo sapiens, UniProt P17509 132-218) (P17509 132-218): as the sequence (P17509 132-218 K202E) above, with E71K counted along it
Sequence of MSX2 (Homo sapiens, UniProt P35548 130-214) (P35548 130-214): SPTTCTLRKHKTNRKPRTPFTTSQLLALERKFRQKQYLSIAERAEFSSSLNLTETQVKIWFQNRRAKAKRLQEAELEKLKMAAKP
Sequence of MSX2 (Homo sapiens, UniProt P35548 130-214, F161Y) (P35548 130-214 F161Y): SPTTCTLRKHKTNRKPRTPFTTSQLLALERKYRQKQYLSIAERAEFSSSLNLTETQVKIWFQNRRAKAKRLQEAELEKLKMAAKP
Sequence of SHOX (O15266 103-189 R173C): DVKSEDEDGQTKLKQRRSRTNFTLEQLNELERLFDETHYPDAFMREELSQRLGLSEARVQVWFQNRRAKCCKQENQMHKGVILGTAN
Sequence of ALX3 (Homo sapiens, UniProt O95076 139-225, L168V) (O95076 139-225 L168V): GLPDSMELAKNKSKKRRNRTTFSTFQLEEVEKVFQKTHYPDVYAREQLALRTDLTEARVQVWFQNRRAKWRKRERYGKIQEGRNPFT
Sequence of ALX3 (Homo sapiens, UniProt O95076 139-225, N203S) (O95076 139-225 N203S): as the sequence (O95076 139-225 L168V) above, with V30L, N65S counted along it
Sequence of MSX2 (Homo sapiens, UniProt P35548 130-214, R199I) (P35548 130-214 R199I): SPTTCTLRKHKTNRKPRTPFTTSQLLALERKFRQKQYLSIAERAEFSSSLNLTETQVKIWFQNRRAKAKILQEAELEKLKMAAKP
Sequence of ALX3 (Homo sapiens, UniProt O95076 139-225, N203Q) (O95076 139-225 N203Q): as the sequence (O95076 139-225 L168V) above, with V30L, N65Q counted along it

In the case of CAGCCCGC, the binding signal in assay [1] was 9.17 upbm affinity estimate (log intensity, higher = more binding, comparable within an allelic series); in assay [2], 9.23 upbm affinity estimate (log intensity, higher = more binding, comparable within an allelic series); in [3], 9 upbm affinity estimate (log intensity, higher = more binding, comparable within an allelic series); in [4] it was 9.36 upbm affinity estimate (log intensity, higher = more binding, comparable within an allelic series); in [5], 9.12 upbm affinity estimate (log intensity, higher = more binding, comparable within an allelic series); in assay [6] it was 9.04 upbm affinity estimate (log intensity, higher = more binding, comparable within an allelic series). Further, the binding signal in assay [7] is 9.33 upbm affinity estimate (log intensity, higher = more binding, comparable within an allelic series); in [8] it was 8.99 upbm affinity estimate (log intensity, higher = more binding, comparable within an allelic series); in assay [9], 9.37 upbm affinity estimate (log intensity, higher = more binding, comparable within an allelic series); in [10] it was 9.09 upbm affinity estimate (log intensity, higher = more binding, comparable within an allelic series); in [11] it was 8.96 upbm affinity estimate (log intensity, higher = more binding, comparable within an allelic series).

Consider ATAGAGAT, for which the binding signal in assay [1] was 10.5 upbm affinity estimate (log intensity, higher = more binding, comparable within an allelic series); in assay [2], 10.6 upbm affinity estimate (log intensity, higher = more binding, comparable within an allelic series).

With CATATTAA, the binding signal is 11.8 upbm affinity estimate (log intensity, higher = more binding, comparable within an allelic series) in assay [1]; 12.1 upbm affinity estimate (log intensity, higher = more binding, comparable within an allelic series) in assay [2]; 10 upbm affinity estimate (log intensity, higher = more binding, comparable within an allelic series) in assay [3]; 8.63 upbm affinity estimate (log intensity, higher = more binding, comparable within an allelic series) in assay [12]; 11.8 upbm affinity estimate (log intensity, higher = more binding, comparable within an allelic series) in assay [5]; 10.8 upbm affinity estimate (log intensity, higher = more binding, comparable within an allelic series) in assay [6]. For the same sequence, the binding signal in [8] is 11 upbm affinity estimate (log intensity, higher = more binding, comparable within an allelic series); in assay [10], 11 upbm affinity estimate (log intensity, higher = more binding, comparable within an allelic series); in [13], 8.71 upbm affinity estimate (log intensity, higher = more binding, comparable within an allelic series).

Regarding GACTGGAC, the binding signal in assay [14] is 7.98 upbm affinity estimate (log intensity, higher = more binding, comparable within an allelic series); in assay [15] it was 8.14 upbm affinity estimate (log intensity, higher = more binding, comparable within an allelic series); in assay [16], 6.55 upbm affinity estimate (log intensity, higher = more binding, comparable within an allelic series); in assay [17] it was 6.42 upbm affinity estimate (log intensity, higher = more binding, comparable within an allelic series); in assay [18] it was 6.44 upbm affinity estimate (log intensity, higher = more binding, comparable within an allelic series).

In the case of AATTATGT, the binding signal in [1] is 11.6 upbm affinity estimate (log intensity, higher = more binding, comparable within an allelic series); in [19], 11 upbm affinity estimate (log intensity, higher = more binding, comparable within an allelic series); in assay [2], 12.1 upbm affinity estimate (log intensity, higher = more binding, comparable within an allelic series); in assay [16], 11.4 upbm affinity estimate (log intensity, higher = more binding, comparable within an allelic series); in assay [5] it was 11.8 upbm affinity estimate (log intensity, higher = more binding, comparable within an allelic series); in assay [17] it was 11.1 upbm affinity estimate (log intensity, higher = more binding, comparable within an allelic series). The binding signal is 10.7 upbm affinity estimate (log intensity, higher = more binding, comparable within an allelic series) in assay [6]; 11 upbm affinity estimate (log intensity, higher = more binding, comparable within an allelic series) in assay [8]; 11 upbm affinity estimate (log intensity, higher = more binding, comparable within an allelic series) in [20]; 10.7 upbm affinity estimate (log intensity, higher = more binding, comparable within an allelic series) in [21]; 7.74 upbm affinity estimate (log intensity, higher = more binding, comparable within an allelic series) in [22]; 7.75 upbm affinity estimate (log intensity, higher = more binding, comparable within an allelic series) in assay [23]. Further, the binding signal is 11 upbm affinity estimate (log intensity, higher = more binding, comparable within an allelic series) in assay [10] and 13.3 upbm affinity estimate (log intensity, higher = more binding, comparable within an allelic series) in assay [24].

GAGGACTC: the binding signal in assay [14] was 8.06 upbm affinity estimate (log intensity, higher = more binding, comparable within an allelic series); in assay [15], 8.19 upbm affinity estimate (log intensity, higher = more binding, comparable within an allelic series); in [16], 6.41 upbm affinity estimate (log intensity, higher = more binding, comparable within an allelic series); in [25], 7.89 upbm affinity estimate (log intensity, higher = more binding, comparable within an allelic series); in [17], 6.53 upbm affinity estimate (log intensity, higher = more binding, comparable within an allelic series); in assay [18], 6.39 upbm affinity estimate (log intensity, higher = more binding, comparable within an allelic series).

Regarding AATTAGAA, the binding signal in assay [1] is 11.6 upbm affinity estimate (log intensity, higher = more binding, comparable within an allelic series); in assay [19], 11.1 upbm affinity estimate (log intensity, higher = more binding, comparable within an allelic series); in assay [2], 12.1 upbm affinity estimate (log intensity, higher = more binding, comparable within an allelic series); in [5], 11.9 upbm affinity estimate (log intensity, higher = more binding, comparable within an allelic series); in [26], 9.39 upbm affinity estimate (log intensity, higher = more binding, comparable within an allelic series); in assay [6], 10.5 upbm affinity estimate (log intensity, higher = more binding, comparable within an allelic series). The binding signal is 10.9 upbm affinity estimate (log intensity, higher = more binding, comparable within an allelic series) in [8]; 8.83 upbm affinity estimate (log intensity, higher = more binding, comparable within an allelic series) in assay [27]; 9.7 upbm affinity estimate (log intensity, higher = more binding, comparable within an allelic series) in assay [28]; 7.75 upbm affinity estimate (log intensity, higher = more binding, comparable within an allelic series) in [23]; 10.9 upbm affinity estimate (log intensity, higher = more binding, comparable within an allelic series) in assay [10].

For the origin of these results see article PMC11006913.
